target: UNC5D; test: pooled miR-30 sensor sort-seq; sequence = guide strand; settings: shRNA
Further: reference of the scale not given here.

Sequence	sensor-assay potency score (higher = more potent)
TAGATCAACACGTGTCTCCTAG	1.06
TAGATAACTAGATCAACACGTG	-0.0609
TAAATTAACTTTATGATGCTAC	-0.135
TTGACAATAATCTTGTCTCATC	-0.801
TAACCAACCTCTAAGTAGCTGA	0.224
TTTGTGATGACACAGTACCCAC	-1.26
TTAGAAAAAACAACTTTCCGTA	0.101
TACATTTCTATAGAAATCCTAT	-0.569
TACATTTGTTTATCAATCCTGA	-0.0896
TTGTCCTACATCATAAGCCTTT	-0.645

target: UPK1A; test: as above; settings: shRNA

Sequence	sensor-assay potency score (higher = more potent)
ATGGCTATCAGCATGACCGGGA	-0.114
TACGTGAGGACCATGGACCGGC	0.148
TTGGACACCATGTAGTCACGGT	0.419
TATGGTCTCAGCAAACAGGGAC	-0.387
TAGGACGTGATGCAGGAGGCGC	-1.09
TAGCAGGCCCACCACAACTGGA	-1.8
TTGGTGAACAGGTAGTCCATGT	-0.409
TACTGGTCGGCTGTCACCCATA	-1.44
TAGCTGTCGATGGCGTGGCCGA	-1.49
TCTTGCTCAATCATGACGCGGT	0.151
TAGAAGGTCAGCATCTGCTTGG	-0.08

target: UQCRQ; test: as above; settings: shRNA

Sequence	sensor-assay potency score (higher = more potent)
ATAAAACACTACAAACTGCGGC	0.284
AACGGTGACAAGCTGTAGCTGA	0.0218
TGGATCTCTCGAACTCTTCAGT	-0.739
TATTGTGTCTTTGAGACACTAC	-0.42
TGTAGCTGATCACATGCCGCAT	-0.74
TCCTTTAGTGAAGACGTGCGGA	-0.407
TCGAACTCTTCAGTCCCCCATG	-1.13
TAAAACACTACAAACTGCGGCA	0.151
TCGAACGGTGACAAGCTGTAGC	-0.337
TTCTTCCTCTTGGATCTCTCGA	-0.853
TGCTCGAACGGTGACAAGCTGT	-0.735

target: USO1; test: as above; settings: shRNA

Sequence	sensor-assay potency score (higher = more potent)
TACACGAACAAGCTGTAGCATT	-0.757
TTTTAATGTAGAAACCTGCTGC	0.733
TAAAATAATTTGTTGCACCTGA	0.172
TATGATATAATCTCTATTGTTC	-0.231
TTTCTGATCTTGATCGGCCAAG	-1.48
TTATAGTCTCGGTCTCTCCTTG	0.0783
TAGGATAGTACAAAGCTGCTGC	0.88
TACCAATACACGAACAAGCTGT	0.107
